# Where “and” joins values, the source holds several entries; their conditions need not be identical. Identical values can stand only once.
# Biological target: Vascular endothelial growth factor receptor 2 (Homo sapiens) (UniProt P35968)
# Conditions: at 0.1 µM
# Chain of Vascular endothelial growth factor receptor 2 (Homo sapiens) (P35968 whole entry): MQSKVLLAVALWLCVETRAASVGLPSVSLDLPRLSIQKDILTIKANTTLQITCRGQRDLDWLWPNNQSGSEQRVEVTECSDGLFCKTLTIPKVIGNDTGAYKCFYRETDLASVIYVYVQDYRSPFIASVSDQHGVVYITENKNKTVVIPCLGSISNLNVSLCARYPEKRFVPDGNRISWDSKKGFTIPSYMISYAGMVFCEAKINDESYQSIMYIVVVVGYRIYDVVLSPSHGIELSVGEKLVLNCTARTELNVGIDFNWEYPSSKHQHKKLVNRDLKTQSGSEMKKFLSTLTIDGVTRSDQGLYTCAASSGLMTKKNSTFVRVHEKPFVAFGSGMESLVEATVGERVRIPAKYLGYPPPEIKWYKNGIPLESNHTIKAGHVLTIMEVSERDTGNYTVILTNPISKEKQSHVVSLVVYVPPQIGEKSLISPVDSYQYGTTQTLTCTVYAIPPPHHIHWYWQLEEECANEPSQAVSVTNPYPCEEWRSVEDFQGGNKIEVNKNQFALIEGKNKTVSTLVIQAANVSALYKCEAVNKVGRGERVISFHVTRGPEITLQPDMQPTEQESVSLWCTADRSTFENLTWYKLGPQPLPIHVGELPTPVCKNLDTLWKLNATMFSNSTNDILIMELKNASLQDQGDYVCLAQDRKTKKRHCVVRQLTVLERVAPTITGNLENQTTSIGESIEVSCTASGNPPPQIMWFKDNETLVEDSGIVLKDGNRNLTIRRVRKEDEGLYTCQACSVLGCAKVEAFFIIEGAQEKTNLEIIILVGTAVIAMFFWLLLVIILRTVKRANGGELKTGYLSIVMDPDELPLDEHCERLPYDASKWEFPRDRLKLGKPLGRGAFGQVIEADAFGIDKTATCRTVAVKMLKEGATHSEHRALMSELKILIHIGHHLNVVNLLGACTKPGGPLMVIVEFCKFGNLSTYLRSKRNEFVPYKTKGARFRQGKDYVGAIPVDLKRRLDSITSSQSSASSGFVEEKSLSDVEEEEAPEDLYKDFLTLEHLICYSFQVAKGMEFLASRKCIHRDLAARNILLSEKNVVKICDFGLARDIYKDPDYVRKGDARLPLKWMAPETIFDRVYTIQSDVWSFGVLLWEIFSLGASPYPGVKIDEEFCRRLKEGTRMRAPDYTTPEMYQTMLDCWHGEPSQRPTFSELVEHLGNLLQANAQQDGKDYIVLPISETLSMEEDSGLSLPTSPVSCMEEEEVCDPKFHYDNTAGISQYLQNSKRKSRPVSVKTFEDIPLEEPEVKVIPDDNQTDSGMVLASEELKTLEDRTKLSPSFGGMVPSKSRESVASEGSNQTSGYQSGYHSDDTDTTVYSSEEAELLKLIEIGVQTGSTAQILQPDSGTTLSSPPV
row,SMILES,inhibition
1,COC(=O)Nc1nc2cc(Oc3ccc(NC(=O)Nc4ccccc4)cc3)ccc2[nH]1,4.55%
2,CN1CCC(n2cnc(-c3ccc(F)cc3)c2-c2ccnc(NCCO)n2)CC1,5.3%
3,CC1=C(C(=O)Nc2ccc3[nH]ncc3c2)C(c2ccc(F)cc2)N=C(c2ccc(C(F)(F)F)nc2)N1 (configuration not stated),5.88%
4,NS(=O)(=O)c1cccc(N/C=C2\C(=O)Nc3ccccc32)c1,9.08%
5,O=C(O[C@H]1CN[C@H](C#Cc2cc3ncnc(Nc4ccc5c(ccn5Cc5cc(F)ccc5F)c4)c3s2)C1)N1CCOCC1,3.78%
6,CC1(C)CC(n2cnc(-c3ccc(F)cc3)c2-c2ccnc(N)n2)CC(C)(C)N1,-0.9%
7,c1ccc(-c2n[nH]cc2-c2ccnc(-c3ccc(OCCn4ccnc4)cc3)c2)nc1,19.9%
8,CCN1CCC(C(=O)Nc2n[nH]c3nnc(-c4cccc(F)c4F)cc23)CC1,1.67%
9,CS(=O)(=O)CCNCc1ccoc1-c1ccc2ncnc(Nc3ccc(OCc4ccccc4)cc3)c2c1,3.88%
10,COc1cc2c(cc1Nc1nc(Nc3cccc(F)c3C(N)=O)c3cc[nH]c3n1)N(C(=O)CN1CCN(C(C)C)CC1)CC2,0.99%
11,O=C(Nc1n[nH]c2nnc(-c3cccnc3)cc12)C1CC1,-0.85%
12,COc1cccc(-n2ncc3c(N/N=C/c4ccc(C(=O)NCCN(C)C)cc4)ncnc32)c1,43.6%
13,CN1CCC(C(=O)Nc2n[nH]c3nc(-c4ccc(O)cc4)c(Br)cc23)CC1,7.52% and 6.12%
14,O=C(O[C@H]1CN[C@H](C#Cc2cc3ncnc(Nc4ccc5c(cnn5Cc5ccccc5)c4)c3s2)C1)N1CCOCC1,-0.01%

# Biological target: Vascular endothelial growth factor receptor 2 (Homo sapiens) (UniProt P35968)
# Conditions: at 1 µM
row,SMILES,inhibition
1,CN1CCN(Cc2ccc(-c3cc4ncnc(Nc5ccc(OCc6cccc(F)c6)c(Cl)c5)c4s3)o2)CC1,24% and 24.2%
2,Cc1nnc(-c2cccc(-c3ccc(C(=O)NCC4CC4)cc3)c2)o1,9.47%
3,CCn1c(-c2nonc2N)nc2cncc(C(=O)NCCNC)c21,13.5%
4,COc1c(C(N)=O)cc(-c2ccc(Cl)cc2)cc1-c1ccc(S(N)(=O)=O)cc1,9.32%
5,COc1cc(N2CCN(C(C)C)CC2)ccc1Nc1nc(Nc2cccc3ncccc23)c2cc[nH]c2n1,3.64%
6,CS(=O)(=O)CCNCc1ccc(-c2ccc3ncnc(Nc4ccc(OCc5ccccc5)cc4)c3c2)o1,6.56%
7,Cc1c2ccc(N(C)c3ccnc(Nc4cccc(S(N)(=O)=O)c4)n3)cc2nn1C,73%
8,N#Cc1cccc(Nc2ncc(-c3ccccc3)o2)c1,11%
9,FC(F)(F)CNc1nccc(-c2cnn3ncccc23)n1,4.88%
10,c1cnn2ncc(-c3ccnc(NCCCN4CCOCC4)n3)c2c1,6.83%
11,Cc1cc(O)cc(C)c1/C=C/c1cncc(C(N)=O)c1,6.58%
12,NC(=O)c1ccc2c(-c3ccnc(NCCCO)n3)c(-c3ccc(F)cc3)nn2c1,16.6%
13,Fc1cccc(COc2ccc(Nc3ncncc3C#Cc3ccccc3)cc2Cl)c1,6.38%
14,CCCNc1cccc(-n2ncc3c(N/N=C/c4ccncc4)ncnc32)c1,64.9%
15,COc1cccc(Nc2nccc(-c3cnn4ncccc34)n2)c1,42.1%
16,Cc1cc(O)cc(C)c1/C=C/c1cncc(C(=O)OC(C)(C)C)c1,6%
17,CS(=O)(=O)Nc1ccc(-c2ccc3c(NC(=O)C4CC4)n[nH]c3c2)cc1,9.88%
18,COC(=O)Nc1nc2cc(Oc3ccc(NC(=O)Nc4ccccc4)cc3)ccc2[nH]1,7.27%
19,CN1CCC(n2cnc(-c3ccc(F)cc3)c2-c2ccnc(NCCO)n2)CC1,9.32%
20,CC1=C(C(=O)Nc2ccc3[nH]ncc3c2)C(c2ccc(F)cc2)N=C(c2ccc(C(F)(F)F)nc2)N1 (configuration not stated),9.39%
21,NS(=O)(=O)c1cccc(N/C=C2\C(=O)Nc3ccccc32)c1,35.3%
22,O=C(O[C@H]1CN[C@H](C#Cc2cc3ncnc(Nc4ccc5c(ccn5Cc5cc(F)ccc5F)c4)c3s2)C1)N1CCOCC1,10.6%
23,CC1(C)CC(n2cnc(-c3ccc(F)cc3)c2-c2ccnc(N)n2)CC(C)(C)N1,5.32%
24,c1ccc(-c2n[nH]cc2-c2ccnc(-c3ccc(OCCn4ccnc4)cc3)c2)nc1,65.9%
25,CCN1CCC(C(=O)Nc2n[nH]c3nnc(-c4cccc(F)c4F)cc23)CC1,4.26%
26,CS(=O)(=O)CCNCc1ccoc1-c1ccc2ncnc(Nc3ccc(OCc4ccccc4)cc3)c2c1,5.6%
27,COc1cc2c(cc1Nc1nc(Nc3cccc(F)c3C(N)=O)c3cc[nH]c3n1)N(C(=O)CN1CCN(C(C)C)CC1)CC2,9.98%
28,O=C(Nc1n[nH]c2nnc(-c3cccnc3)cc12)C1CC1,2.5%

# Reference: ChEMBL document CHEMBL1961873, “Compounds: GSK PKIS; Assays: Nanosyn kinase panel” (2012)
